CHO-K1 Ca antag: M1 antagonist counterscreen hit in parental CHO-K1 cells. actives 0.6% (n = 360,000). AID 602250. ATP-induced calcium, Fluo-8 fluorescence. inhibition, % at 3 µM;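 active means inhibition above a per-plate cutoff, the plate's mean sample inhibition plus 3 SD, cut at about 24% in these data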
CHRM1 agonist: human M1 muscarinic receptor agonists, primary screen, Fluo-8 calcium fluorescence, CHO-K1 cells, HTS; CHO-K1 hM1, agonist mode; 0% DMSO, 100% acetylcholine EC100; activation, % at 3 µM; actives 0.33% (n = 360,000); AID 588814, 2011;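 active means activation above the run's mean compound activation plus 3 SD, cut at about 16% in these data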;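 further: peak over basal fluorescence ratio within a 140 s kinetic read after compound addition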
Target sequence (P11229 whole entry, looked up): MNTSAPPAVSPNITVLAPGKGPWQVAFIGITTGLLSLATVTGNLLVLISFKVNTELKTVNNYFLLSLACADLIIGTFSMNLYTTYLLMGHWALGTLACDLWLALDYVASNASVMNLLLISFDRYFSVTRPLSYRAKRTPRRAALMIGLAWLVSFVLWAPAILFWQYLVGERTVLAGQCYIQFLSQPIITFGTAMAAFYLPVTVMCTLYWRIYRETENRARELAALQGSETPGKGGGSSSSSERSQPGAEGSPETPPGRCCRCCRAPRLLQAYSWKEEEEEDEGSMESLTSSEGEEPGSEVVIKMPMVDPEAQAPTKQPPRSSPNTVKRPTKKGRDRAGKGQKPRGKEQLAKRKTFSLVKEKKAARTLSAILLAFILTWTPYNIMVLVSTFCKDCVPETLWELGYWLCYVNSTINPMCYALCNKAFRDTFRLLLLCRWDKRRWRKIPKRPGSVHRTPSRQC
M1 PAM: human M1 muscarinic receptor positive allosteric modulators, primary screen, CHO-K1 cells, Fluo-8 calcium fluorescence, 1536-well | activation, % at 3 µM | Muscarinic acetylcholine receptor M1 (Homo sapiens), P11229 | CHO-K1 hM1, ACh EC20; 0% = ACh EC20, 100% = maximal ACh | actives 0.088% (n = 360,000); in the data active means activation above about 19%, passing the limit was not always enough
M1 ag parental: counter-screen for M1 agonists: effect in parental CHO-K1 cells; activation, % at 3 µM; AID 602248, 2012; actives 0.48% (n = 360,000); Fluo-8 calcium fluorescence; scaled to maximal ATP response, vehicle zero; in the data active means activation above about 15%;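 further: untransfected CHO-K1 host cells lacking M1 receptor as counterscreen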
CHO-K1 Ca PAM: nonselective calcium activators in parental CHO-K1 cells, primary screen, counter-screen for M1 PAM project, cell-based, Fluo-8 calcium fluorescence, full deck, 1536-well; ATP EC20; 0% at ATP EC20, 100% at ATP max; activation, % at 3 µM; actives 0.02% (n = 360,000);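 active means activation above the run cutoff, the mean activation of all test compounds plus 3 SD, cut at about 40% in these data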;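 further: peak over basal fluorescence ratio in a 140 s read after ATP addition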
CHRM1 antagonist: human M1 muscarinic receptor antagonists, primary screen, CHO-K1 cells, Fluo-8 calcium fluorescence, 1536-well. CHO-K1 hM1, ACh EC80 antagonist. actives 1.3% (n = 360,000). AID 588852, 2011. Muscarinic acetylcholine receptor M1 (Homo sapiens), P11229. inhibition, % at 3 µM;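 active means percent inhibition above its own plate's cutoff, namely the mean of that plate's compound wells plus 3 SD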;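 further: peak over basal fluorescence ratio during 140 s after agonist addition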
Hits are given with their value; . = inactive; / = no result given; + = active, no number. Shown are actives, neighbours in structure and some others; about 2.4% of the full set was active somewhere.

SMILES	CHO-K1 Ca antag	CHRM1 agonist	M1 PAM	M1 ag parental	CHO-K1 Ca PAM	CHRM1 antagonist
COc1ccc(CNS(=O)(=O)c2ccc3c(c2)N(C(C)=O)CC(C)S3)cc1 (centres undefined)	.	.	.	16.6	.	.
O=C(Cc1c(F)c(F)c(F)c(F)c1F)Nc1nc(-c2ccccc2)cs1	.	.	.	.	.	.
C=CCNC(=O)c1oc2ccc(S(=O)(=O)N3CCC4(CC3)OCCO4)cc2c1C	.	.	.	.	.	.
COC(=O)CSc1nnc2n(C3CCCCC3)c(=O)c3c4c(sc3n12)CCCC4	.	.	.	.	.	.
COc1cccc(C(C)(O)c2nc(-c3cccc(C#N)c3)cs2)c1 (centres undefined)	.	.	.	.	.	.
CCOC(=O)c1c(-c2ccccc2)oc2ccc(OCC(O)CN(C)C)cc12 (centres undefined)	.	.	.	.	.	.
CC1CCN(CCCOc2ccc(OCc3ccccc3)cc2)CC1	.	.	.	.	.	43.4
CN(C(=O)c1cccc(NC(=O)Cc2cccc(NC(=O)C3CCN(C(=O)C4CCCCC4)CC3)c2)c1)C1CC1	.	.	.	.	.	.
CCC1CCCCN1CCCNC(=O)CNC(=O)c1nn(-c2ccc(OC)c(Cl)c2)c(=O)c2ccccc12 (centres undefined)	.	.	.	.	.	49
CC1(C)C(c2ccccc2)=NC(c2ccc(Br)cc2)N1O (centres undefined)	.	.	.	.	.	.
Cn1c(=O)c2c(nc(N3CCCCCC3)n2CC(=O)c2ccccc2)n(C)c1=O	.	.	.	.	.	.
COc1cccc(NC(=O)c2ccc(CN3CCN(c4ccccc4)CC3)cc2)c1	.	.	.	.	.	20.5
O=C1c2ccccc2C(=O)N1CCCc1nc2ccccc2c(=O)n1CCCn1ccnc1	30.1	.	.	.	.	.
Cc1ccccc1OCC(=O)Nc1ccc(N2CCN(C)CC2)c(Cl)c1	.	.	.	.	.	45
CCN(CC1CCCN(CCc2cccc(OC)c2)C1)C(=O)c1ccoc1C (centres undefined)	.	.	.	.	.	.
N#CCCN(C(=O)COC(=O)c1cc(S(=O)(=O)N2CCOCC2)ccc1Cl)c1ccc(F)cc1	.	.	.	.	.	.
CC1(C)Cc2nc3scc(NC(=O)c4ccccc4)c3cc2CO1	.	.	.	.	.	.
Cc1ccccc1-c1nnn(Cc2cccc(S(=O)(=O)N3CCOCC3)c2)n1	.	.	.	15.3	.	.
C/C(=N\NC(=O)Cn1cc([N+](=O)[O-])cn1)c1ccc(O)cc1	.	.	.	.	.	.
COc1ccc(-c2c(-c3ccc(O)cc3O)n[nH]c2C(F)(F)F)cc1	.	.	.	.	.	.
COc1ccc(CN2C(=O)C(CC(=O)NCC3CCCCC3)CC(C(=O)N(C(C)C)C(C)C)=C2C)cc1 (centres undefined)	.	.	.	.	.	.
CCOc1ccccc1OCCCC(=O)N1CCN(S(=O)(=O)c2ccc(Cl)cc2)CC1	.	.	.	.	.	.
CC(=O)NC(=S)Nc1ccc(NC(=S)NC(=O)c2cccs2)cc1	.	.	.	.	.	.
Cc1ccc(-c2nc(CSCC(=O)NCCN3CCN(Cc4ccccc4)CC3)c(C)o2)cc1	.	.	.	.	.	26.0
COc1ccccc1NC(=O)COC(=O)C1CCCC1	.	.	.	.	.	.
SMILES	CHO-K1 Ca antag	CHRM1 agonist	M1 PAM	M1 ag parental	CHO-K1 Ca PAM	CHRM1 antagonist
OCCN1CCN(CC/C=C2/c3ccccc3CSc3ccccc32)CC1	.	.	.	.	.	.
Cc1cc(C)nc(NC(=NCc2ccc3c(c2)OCO3)NC(=O)Nc2ccccc2)n1	.	.	.	.	.	32
CCOC(=O)c1c(NC(=O)C2CCCO2)sc(C)c1C (centres undefined)	.	.	.	.	.	47
O=C(CN1CCN(C(c2ccccc2)c2ccccc2)CC1)N1CCOCC1	.	.	.	.	.	63.1
Cc1ccccc1SCC(=O)OCC(=O)Nc1sccc1C(N)=O	28	.	.	16	.	.
CC(=O)OC(C=C(C)C)C/C(C)=C/COc1c2ccoc2cc2oc(=O)ccc12 (centres undefined)	.	.	.	.	.	.
CC(=O)c1cccc(NC(=O)NCCc2c[nH]c3ccccc23)c1	.	.	.	.	.	.
CC(=O)c1ccc(N2CCN(C(=O)c3nn(C)c4c3CS(=O)(=O)c3ccccc3-4)CC2)cc1	.	.	.	16.1	.	.
Cc1cc(NC(=O)CS(=O)(=O)c2cn(Cc3cccc(Cl)c3)c3ccccc23)no1	.	26.5	.	.	.	.
O=C(c1ccc(F)cc1)C1CCN(S(=O)(=O)c2ccccc2)CC1	.	.	.	.	.	.
Cn1c(N)c(N2CCN(c3ccccc3)CC2)c(=O)[nH]c1=O	.	.	.	.	.	.
COc1ccc(CN2CC(C(=O)NCCCN3CCCCC3)CC2=O)cc1 (centres undefined)	.	.	.	.	.	.
CCOC(=O)c1[nH]c(=S)[nH]c1C	.	.	.	.	.	.
O=C(Nc1ccc(Oc2ccccc2)cc1)C1CCN(c2c3c(nc4ncnn24)CCC3)CC1	.	.	.	.	.	36
COc1ccc(N(CC(=O)NCc2ccco2)C(=O)CCC(=O)Nc2nccs2)cc1	.	.	.	.	.	.
N=C1/C(=C/c2coc3ccccc3c2=O)C(=O)N=C2SC(c3ccco3)=NN12	33.6	85.1	.	62.8	.	51.9
CCOC(=O)c1ccc(NC(=S)NCCc2ccc(F)cc2)cc1	28.1	.	.	22.7	.	.
CC(=O)N[C@@H](C)c1nc2ccccc2n1CCCN1CCN(c2nc(-c3ccc(C)cc3)cs2)CC1	.	.	.	.	.	.
COc1ccc(C2=NN(C(C#N)c3ccc(OC)cc3)C(c3ccccc3)C2)cc1 (centres undefined)	.	.	.	.	.	.
NCCCC(=O)N1c2ccccc2Sc2ccc(Cl)cc21	.	.	.	.	.	100
CCNc1nc(CN2CCCCC2)nc2scc(-c3ccccc3)c12	.	.	.	.	.	65
Cn1c(-c2ccc3c(c2)OCO3)cnc1NCc1cccc(O)c1	.	.	.	.	.	29
O=C(C(Cc1ccccc1)n1cccc1)N1CCCCC1 (centres undefined)	.	.	.	.	.	.
CC(NC(=O)Nc1ccc([N+](=O)[O-])cc1)C(c1ccccc1)N1CCOCC1 (centres undefined)	.	26.0	.	49.3	.	.
O=C(/C(=C\c1ccccc1)c1nc2ccccc2[nH]1)c1ccc(Cl)cc1	.	.	.	.	.	.
COCCCN1CCN(C2Cc3ccccc3Sc3ccc(Cl)cc32)CC1 (centres undefined)	.	.	.	.	.	47
COc1ccccc1S(=O)(=O)N(C)C[C@@H]1Oc2cc(C#CCC(C)C)ccc2S(=O)(=O)N([C@H](C)CO)C[C@@H]1C	34	.	.	.	.	.
C#CCOCCOCCOCCNc1nc(N2CCOCC2)nc(N2CCN(C(=O)CCCCCCCCCCNC(=O)[C@@H](CCC(=O)O)n3cc(CCCCCN)nn3)CC2)n1	.	.	.	.	.	.

Screening data: PubChem BioAssay, The Scripps Research Institute Molecular Screening Center
